Each structure is given as a SMILES string.

For the first experiment, the target named is Sialic acid-binding Ig-like lectin 9 (Homo sapiens) (UniProt Q9Y336). The experiment is described as follows: Hs-Siglec9 ALPHAscreen SOP 20170721. The arrangement: scale not given: direction of the effect not stated beside the values. As to conditions: 10 µM. (In general: In Alpha technology, singlet oxygen from a donor bead excites a nearby acceptor bead.)
Sequence of Sialic acid-binding Ig-like lectin 9 (Homo sapiens) (Q9Y336 whole entry): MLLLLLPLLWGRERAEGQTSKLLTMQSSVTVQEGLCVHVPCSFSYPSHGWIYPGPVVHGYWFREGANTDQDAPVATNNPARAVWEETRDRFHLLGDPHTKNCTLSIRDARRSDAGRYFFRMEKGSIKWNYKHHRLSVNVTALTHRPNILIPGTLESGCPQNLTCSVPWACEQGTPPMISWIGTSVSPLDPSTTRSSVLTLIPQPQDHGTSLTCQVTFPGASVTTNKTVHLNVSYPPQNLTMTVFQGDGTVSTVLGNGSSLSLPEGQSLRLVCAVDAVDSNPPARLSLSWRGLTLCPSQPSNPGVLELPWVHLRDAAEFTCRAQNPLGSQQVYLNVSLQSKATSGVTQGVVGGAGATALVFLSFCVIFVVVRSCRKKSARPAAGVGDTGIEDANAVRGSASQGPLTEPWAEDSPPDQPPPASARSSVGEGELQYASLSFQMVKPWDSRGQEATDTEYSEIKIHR
On to `N#Cc1ccc(N2CCCN(C(=O)CC3CCCO3)CC2)cc1` (stereo not drawn), for which the Percent Effect came out at 18.8%.

Regarding `O=c1ccc(-c2cccs2)nn1CN1CCN(Cc2ccccc2)CC1`, the Percent Effect is 1.22%.

Take `Cc1ccc(C(=O)NS(=O)(=O)c2cc(Cl)ccc2Cl)c(=O)[nH]1`: the Percent Effect amounted to 13.3%.

Regarding `Cc1nccn1C1CCCN(C(=O)c2cc(O)nc3ccccc23)C1` (stereo not drawn), the Percent Effect turned out to be 5.85%.

Take `CCCc1n[nH]c(C2CN(C(=O)c3cc(F)ccc3OC)CCO2)n1` (stereo not drawn): the Percent Effect was 3.53%.

Take `Cc1cnn(CC2CCCN2CCCc2nc3ccccc3o2)c1` (stereo not drawn): the Percent Effect was determined as 10.9%.

For the compound `CC(=O)N1CC(Cc2nccc3ccn(C)c23)C1`, the Percent Effect was -7.93%.

On to `CC(c1ccc(Cl)cc1)N1CCN(CCNS(C)(=O)=O)CC1` (stereo not drawn), for which the Percent Effect came to 66.6%.

As for `CCn1ccnc1-c1nc2cc(S(=O)(=O)N3CCCC3)ccc2n1C`, the Percent Effect came out at 25.2%.

With `Cc1ccc(CNCc2ccc(-n3nc(C)cc3C)nc2)cc1`, the Percent Effect was 7.65%.

`CC(C)Oc1cccc(C(=O)C2CCCN(C(=O)c3ccccn3)C2)c1` (stereo not drawn): the Percent Effect turned out to be 4.35%.

On to `CCCS(=O)(=O)N1CCOCC2(CCN(c3ccccn3)C2)C1` (stereo not drawn), for which the Percent Effect was determined as 4.69%.

In the case of `CC(C)Oc1cccc(CNC(=O)NC(C)(C(=O)O)c2ccco2)c1` (stereo not drawn), the Percent Effect came to 13.7%.

Take `O=C(Nc1cccc(CN2CCOC2=O)c1)N1CCSCC1`: the Percent Effect is 9.65%.

On to `Cc1cc(C)cc(NC(=O)CN2CCCC(n3cncn3)C2)c1` (stereo not drawn), for which the Percent Effect came out at 6.56%.

With `Cc1ncsc1CN1CC[C@H]2C(=O)N(c3ccccc3)CCO[C@H]2C1`, the Percent Effect was -5.67%.

With `CCc1nccn1C1CCCN(C(=O)c2ccc3c(c2)OCO3)C1` (stereo not drawn), the Percent Effect is -3.25%.

In the case of `CCN(CC)CC(=O)NCCc1csc(N2CCCC2)n1`, the Percent Effect is -0.334%.

In the case of `COc1cc(NC(=O)c2cc(C)sc2C)c(C(=O)N(C)C)cc1OC`, the Percent Effect came to 6.61%.

For `O=C(Cn1ccc2sccc2c1=O)NCc1ccc2c(c1)OCO2`, the Percent Effect was 0.145%.

In the case of `Cc1nc(CN2C(=O)COC3(CCN(Cc4ccco4)CC3)C2C)cs1` (stereo not drawn), the Percent Effect was determined as 2.66%.

Regarding `COc1cccc(S(=O)(=O)CCN2CCC3(CC2)OCCO3)c1`, the Percent Effect is 6.11%.

As to `CNC(=O)NC(=O)CN1CCC(c2cccc(F)c2)C1` (stereo not drawn), the Percent Effect was -0.914%.

As to `N#Cc1ccc(CNCC(C(=O)N2CCOCC2)c2ccccc2)cc1` (stereo not drawn), the Percent Effect came out at 7.63%.

As to `Cc1ccccc1CNc1nc(O)cc(C2CC(=O)N(C)C2)n1` (stereo not drawn), the Percent Effect is -2.99%.

`COc1cccn(CC(=O)N(C)Cc2ccoc2)c1=O`: the Percent Effect amounted to 30.6%.

On to `CC(NCc1ccc(F)cc1)c1ccc(OCC(=O)NC2CC2)cc1` (stereo not drawn), for which the Percent Effect was -4.28%.

`COc1c(C)cnc(CN2CCCCC2Cn2nc(C)nc2C)c1C` (stereo not drawn): the Percent Effect is -6.46%.

As to `O=C1NCCN1C1CCN(Cc2nc(-c3ccoc3)no2)CC1`, the Percent Effect is 5.09%.

Consider `Cc1cnc(N2CCCC3(CCN(Cc4csc(C)n4)C3=O)C2)nc1` (stereo not drawn), for which the Percent Effect came out at 3.4%.

For `CCS(=O)(=O)N(C)c1ccc(C(=O)N2CCCC(C)C2)cc1` (stereo not drawn), the Percent Effect worked out at 15.7%.

As for `CC(=O)Nc1nc(C(=O)N2CCCC2c2noc(C)n2)cs1` (stereo not drawn), the Percent Effect is -6.87%.

Regarding `Cc1cccc(NC(=O)N2CCCn3cnc(CN4CCCC4)c3C2)c1`, the Percent Effect was -1.77%.

Take `Cc1cc(C(F)(F)F)nn1CC(C)C(=O)Nc1ccncc1` (stereo not drawn): the Percent Effect came out at 8.65%.

`CNC(=O)c1ccc(OC2CCN(S(C)(=O)=O)CC2)c(Cl)c1`: the Percent Effect was -2.97%.

For `Cc1nnc(N2C[C@H](C(=O)NCC3CC3)[C@@H]3CCO[C@@H]3C2)s1`, the Percent Effect came to 2.6%.

With `CCOc1nnc(CNC2CCCN(c3ccc(C)nn3)C2)s1` (stereo not drawn), the Percent Effect is -9.51%.

With `CC(C)NC(=O)N1CCN(S(=O)(=O)C2CC2)CC2(CC(=O)N(C)C2)C1` (stereo not drawn), the Percent Effect was -0.477%.

With `Cc1noc(CN2CCN(CC(C)O)CC2)n1` (stereo not drawn), the Percent Effect was 4.09%.

Another experiment deals with Trypanosoma cruzi. The experiment is described as follows: Trypanosoma cruzi phosphomannomutase and mannose-1-phosphate guanylyltransferase assay. Type of experiment: functional. The arrangement: scale not given: direction of the effect not stated beside the values. As to conditions: 10 µM.
Turning to `N#Cc1ccc(N2CCCN(C(=O)CC3CCCO3)CC2)cc1` (stereo not drawn), the Percent Effect came to 5.19%.

As to `O=c1ccc(-c2cccs2)nn1CN1CCN(Cc2ccccc2)CC1`, the Percent Effect came out at 5.3%.

Turning to `Cc1ccc(C(=O)NS(=O)(=O)c2cc(Cl)ccc2Cl)c(=O)[nH]1`, the Percent Effect came to 4.18%.

For `Cc1nccn1C1CCCN(C(=O)c2cc(O)nc3ccccc23)C1` (stereo not drawn), the Percent Effect is -1.98%.

With `CCCc1n[nH]c(C2CN(C(=O)c3cc(F)ccc3OC)CCO2)n1` (stereo not drawn), the Percent Effect turned out to be 2.33%.

With `Cc1cnn(CC2CCCN2CCCc2nc3ccccc3o2)c1` (stereo not drawn), the Percent Effect is 4.18%.

As for `CC(=O)N1CC(Cc2nccc3ccn(C)c23)C1`, the Percent Effect turned out to be 1.18%.

Take `CC(c1ccc(Cl)cc1)N1CCN(CCNS(C)(=O)=O)CC1` (stereo not drawn): the Percent Effect stood at 3.28%.

Regarding `CCn1ccnc1-c1nc2cc(S(=O)(=O)N3CCCC3)ccc2n1C`, the Percent Effect came out at 4.31%.

Take `Cc1ccc(CNCc2ccc(-n3nc(C)cc3C)nc2)cc1`: the Percent Effect worked out at 1.5%.

In the case of `CC(C)Oc1cccc(C(=O)C2CCCN(C(=O)c3ccccn3)C2)c1` (stereo not drawn), the Percent Effect was -2.12%.

Take `CCCS(=O)(=O)N1CCOCC2(CCN(c3ccccn3)C2)C1` (stereo not drawn): the Percent Effect was -6.88%.

As to `CC(C)Oc1cccc(CNC(=O)NC(C)(C(=O)O)c2ccco2)c1` (stereo not drawn), the Percent Effect came to 3.08%.

Turning to `O=C(Nc1cccc(CN2CCOC2=O)c1)N1CCSCC1`, the Percent Effect came out at 2.04%.

For the compound `Cc1cc(C)cc(NC(=O)CN2CCCC(n3cncn3)C2)c1` (stereo not drawn), the Percent Effect stood at 8.08%.

Turning to `Cc1ncsc1CN1CC[C@H]2C(=O)N(c3ccccc3)CCO[C@H]2C1`, the Percent Effect is -0.591%.

As to `CCc1nccn1C1CCCN(C(=O)c2ccc3c(c2)OCO3)C1` (stereo not drawn), the Percent Effect is -3.93%.

For `CCN(CC)CC(=O)NCCc1csc(N2CCCC2)n1`, the Percent Effect was -2.24%.

On to `COc1cc(NC(=O)c2cc(C)sc2C)c(C(=O)N(C)C)cc1OC`, for which the Percent Effect amounted to 4.42%.

On to `O=C(Cn1ccc2sccc2c1=O)NCc1ccc2c(c1)OCO2`, for which the Percent Effect is -5.62%.

Take `Cc1nc(CN2C(=O)COC3(CCN(Cc4ccco4)CC3)C2C)cs1` (stereo not drawn): the Percent Effect was -3.37%.

In the case of `COc1cccc(S(=O)(=O)CCN2CCC3(CC2)OCCO3)c1`, the Percent Effect is 3.99%.

With `CNC(=O)NC(=O)CN1CCC(c2cccc(F)c2)C1` (stereo not drawn), the Percent Effect is -2.82%.

For the compound `N#Cc1ccc(CNCC(C(=O)N2CCOCC2)c2ccccc2)cc1` (stereo not drawn), the Percent Effect was determined as 2.06%.

On to `Cc1ccccc1CNc1nc(O)cc(C2CC(=O)N(C)C2)n1` (stereo not drawn), for which the Percent Effect is -44.5%.

Take `COc1cccn(CC(=O)N(C)Cc2ccoc2)c1=O`: the Percent Effect was found to be 1.59%.

`CC(NCc1ccc(F)cc1)c1ccc(OCC(=O)NC2CC2)cc1` (stereo not drawn): the Percent Effect is -6.26%.

As to `COc1c(C)cnc(CN2CCCCC2Cn2nc(C)nc2C)c1C` (stereo not drawn), the Percent Effect was determined as 2.55%.

As to `O=C1NCCN1C1CCN(Cc2nc(-c3ccoc3)no2)CC1`, the Percent Effect amounted to 3.56%.

With `Cc1cnc(N2CCCC3(CCN(Cc4csc(C)n4)C3=O)C2)nc1` (stereo not drawn), the Percent Effect was found to be 0.965%.

On to `CCS(=O)(=O)N(C)c1ccc(C(=O)N2CCCC(C)C2)cc1` (stereo not drawn), for which the Percent Effect stood at 3.4%.

Turning to `CC(=O)Nc1nc(C(=O)N2CCCC2c2noc(C)n2)cs1` (stereo not drawn), the Percent Effect was -7.12%.

Regarding `Cc1cccc(NC(=O)N2CCCn3cnc(CN4CCCC4)c3C2)c1`, the Percent Effect was 3.91%.

For the compound `Cc1cc(C(F)(F)F)nn1CC(C)C(=O)Nc1ccncc1` (stereo not drawn), the Percent Effect stood at 0.786%.

As for `CNC(=O)c1ccc(OC2CCN(S(C)(=O)=O)CC2)c(Cl)c1`, the Percent Effect worked out at 0.68%.

`Cc1nnc(N2C[C@H](C(=O)NCC3CC3)[C@@H]3CCO[C@@H]3C2)s1`: the Percent Effect is -6.02%.

`CCOc1nnc(CNC2CCCN(c3ccc(C)nn3)C2)s1` (stereo not drawn): the Percent Effect stood at 6.89%.

Take `CC(C)NC(=O)N1CCN(S(=O)(=O)C2CC2)CC2(CC(=O)N(C)C2)C1` (stereo not drawn): the Percent Effect is 5.23%.

In the case of `Cc1noc(CN2CCN(CC(C)O)CC2)n1` (stereo not drawn), the Percent Effect turned out to be 0.195%.

The values are drawn from ChEMBL document CHEMBL3988442, “University of Dundee, Small-Polar-MMV Screening Library” (2021).
